Screening results as filed in PubChem.
Compounds with a hit are over-represented: about 2.3% of the library has one in this group of screens.
LGR2 antag = inhibitors of bursicon-induced LGR2 CRE-luciferase signal, primary screen, cell-based, HEK293, CRE-luciferase reporter, bursicon stimulation. Drosophila bursicon receptor LGR2 (rickets). bursicon-stimulated, 4 h. inhibition, % at 9.99 µM. hit rate 0.35% among 380,000. AID 720647, 2013;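 active = drop in luminescence signal, shown as inhibition above about 50% in the replicate tests, limit read from the data, passing the limit was not always enough; inconclusive = probably only some replicates passing the limit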;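 also: agonist challenge used bursicon conditioned medium at about half maximal strength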
SENP8 block-1 = human SENP8 protease inhibitors, primary screen, biochemical, fluorescence, Nedd8 protein substrate, uHTS; Sentrin-specific protease 8 (Homo sapiens), Q96LD8; hit rate 0.64% among 360,000; inhibition, % at 20 µM; AID 602440, 2012; recombinant SENP8; in the data active = inhibition mostly above about 40%, no sharp cut-off; inactive = mostly below about 27%
SENP6 inh = SENP6 protease inhibitors, primary screen, biochemical, luminescence, uHTS; Sentrin-specific protease 6 (Homo sapiens), Q9GZR1; Recombinant SENP6 catalytic domain, aminoluciferin luminescence; inhibition, % at 10 µM; hit rate 1.8% among 330,000;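 active = inhibition above about 50% at the single tested dose, limit read from the data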
SENP7 block = SENP7 protease inhibitors, primary screen, biochemical, luminescence, uHTS. recombinant SENP7, Z-RLRGG-aminoluciferin luminescence, 40 min. hit rate 1.5% among 330,000. AID 434973, 2010. inhibition, % at 5 µM. Sentrin-specific protease 7 (Homo sapiens), Q9BQF6;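 active = inhibition above about 50% at the single test dose, limit read from the data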
Target sequence (Q9BQF6 706-1050 limits assumed): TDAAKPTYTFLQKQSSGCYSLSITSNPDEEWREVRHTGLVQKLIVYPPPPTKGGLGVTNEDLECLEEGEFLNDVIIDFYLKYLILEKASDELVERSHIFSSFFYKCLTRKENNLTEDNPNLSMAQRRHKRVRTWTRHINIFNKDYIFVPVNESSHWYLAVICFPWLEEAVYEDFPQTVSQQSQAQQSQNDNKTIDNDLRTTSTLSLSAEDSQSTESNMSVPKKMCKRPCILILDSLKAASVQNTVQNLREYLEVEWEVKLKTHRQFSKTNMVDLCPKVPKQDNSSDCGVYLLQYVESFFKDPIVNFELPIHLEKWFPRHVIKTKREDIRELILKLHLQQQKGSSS
HSP90 refold inh = HSP90 inhibitors, primary screen, cell lysate, luminescence | inhibition, % at 5.6 µM | Rabbit reticulocyte lysate, luciferase refolding luminescence, 3 h | Heat shock protein HSP 90 (rabbit reticulocyte lysate; luciferase refolding) | AID 1789, 2009 | hit rate 0.91% among 290,000;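 active = inhibition above the screen-wide mean plus 3 SD, computed separately per campaign, cut at about 16% in these data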;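 also: inhibitors lower the luminescence because luciferase stays unfolded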
SENP8 block-2 = SENP8 protease inhibitors, primary screen, biochemical, luminescence; purified SENP8, Z-RLRGG-aminoluciferin cleavage; hit rate 1.2% among 330,000; Sentrin-specific protease 8 (Homo sapiens), Q96LD8; inhibition, % at 10 µM; in the data active = inhibition above about 50%
HSP90 inh confirm = HSP90 inhibitors, confirmation, cell lysate, luminescence. shares compounds with HSP90 refold inh. rabbit reticulocyte lysate, luciferase refolding luminescence, 3 h. inhibition, % at 5.9 µM. hit rate 64% among 2,300. AID 1846, 2009; in the data active = inhibition above about 18%
luciferase ctr = firefly luciferase inhibitors, HSP90 counter-screen, confirmation, artefact control for HSP90 inhibitor project, biochemical, luminescence, triplicate. inhibition, % at 5.9 µM. AID 1847, 2009. shares compounds with HSP90 refold inh. purified native firefly luciferase. hit rate 48% among 2,300;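 active = inhibition above the mean inhibition of all tested sample wells plus 3 SD, cut at about 10% in these data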
SENP8 conf = SENP8 protease inhibitors, retest, confirmation, biochemical, luminescence, single concentration; shares compounds with SENP7 block; Recombinant SENP8, Z-RLRGG-aminoluciferin luminescence, 60 min; inhibition, % at 12.5 µM; hit rate 40% among 6,200;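 active = mean inhibition across replicates above about 50%, limit read from the data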
SENP6 confirm = SENP6 protease inhibitors, confirmation, biochemical, luminescence, single concentration | AID 488915, 2010 | recombinant SENP6, Z-RLRGG-aminoluciferin luminescence | shares compounds with SENP7 block | hit rate 58% among 6,200 | inhibition, % at 12.5 µM
SENP7 conf = SENP7 protease inhibitors, retest, confirmation, biochemical, luminescence, single concentration | shares compounds with SENP7 block | recombinant SENP7, Z-RLRGG-aminoluciferin luminescence, 40 min | inhibition, % at 12.5 µM | hit rate 69% among 6,200
Casp3 select = caspase-3 protease inhibitors, confirmation, selectivity assay for SENP inhibitor project, biochemical, single concentration; hit rate 60% among 6,200; inhibition, % at 12.5 µM; shares compounds with SENP7 block; purified caspase-3, Z-DEVD-aminoluciferin luminescence, 60 min;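 active = mean inhibition above about 50%, limit read from the data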
Target sequence (P42574 28-227 limits assumed): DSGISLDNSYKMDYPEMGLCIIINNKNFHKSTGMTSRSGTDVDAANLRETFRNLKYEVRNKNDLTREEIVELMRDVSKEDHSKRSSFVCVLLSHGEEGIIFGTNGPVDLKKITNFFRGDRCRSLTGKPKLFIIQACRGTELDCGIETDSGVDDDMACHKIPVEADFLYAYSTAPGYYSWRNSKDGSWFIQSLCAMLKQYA
Luc interf = interferes with luciferase luminescence in SENP counter-screen; shares compounds with SENP7 block; Pre-incubated SENP8/Z-RLRGG-aminoluciferin, luciferase luminescence interference; inhibition, % at 12.5 µM; hit rate 39% among 6,200;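 active = mean inhibition above about 50% when retested at one dose, limit read from the data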
Large screens that a line does not name were inactive (follow-up assays come after a bar, where shown).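 The calls were made as follows, unless noted: active = mean inhibition above about 50% in the one-dose retest (limit read from the data); inactive = the rest.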

Cc1ccc(CNc2nc3ccccc3s2)s1	SENP6 inh 85.3, SENP7 block 87.3, HSP90 refold inh 35.9, SENP8 block-2 75.8 (no result: LGR2 antag) | HSP90 inh confirm 67.9 | luciferase ctr 61.1 | SENP8 conf 73.2 | SENP6 confirm 71.5 | SENP7 conf 92.2 | Casp3 select 71.4 | Luc interf inactive
COC(=O)C[C@H]1C[C@@H]2c3cc(NS(=O)(=O)c4ccc(F)cc4)ccc3O[C@@H]2[C@@H](CO)O1	none (no result: SENP8 block-1, SENP6 inh, SENP7 block, HSP90 refold inh, SENP8 block-2)
CC(C)(C)C(=O)c1cnc(Nc2ccccc2Cl)s1	SENP6 inh 90, SENP7 block 83, SENP8 block-2 79 (no result: LGR2 antag) | SENP8 conf 86 | SENP6 confirm 90 | SENP7 conf 97 | Casp3 select 75 | Luc interf 83
Cc1ccc(NC(=S)c2nc3ccccc3[nH]2)cc1	SENP6 inh 79, SENP7 block 55, HSP90 refold inh 19, SENP8 block-2 57 (no result: LGR2 antag) | HSP90 inh confirm 23 | luciferase ctr inactive | SENP8 conf 71 | SENP6 confirm 78 | SENP7 conf 95 | Casp3 select 60 | Luc interf inactive
N#C[C@H]1[C@@H](c2ccc(C3=CCCCC3)cc2)[C@@H](CO)N1C(=O)c1ccccn1	none (no result: SENP8 block-1, SENP6 inh, SENP7 block, HSP90 refold inh, SENP8 block-2)
Cc1noc(C)c1NC(=O)N(C)C[C@H]1Oc2ncc(/C=C/c3ccccc3)cc2C(=O)N([C@H](C)CO)C[C@@H]1C	none (no result: SENP8 block-1, SENP6 inh, SENP7 block, HSP90 refold inh, SENP8 block-2)
CC(=O)NC(=S)Nc1ccc(-c2nc3ccc(C)cc3s2)cc1	none
COc1cc(OC)c(C(=O)O/N=C(\N)c2cccc(C)c2)cc1OC	none
CCCSc1ccc2nc(-c3ccccc3)cn2c1	LGR2 antag inconclusive, SENP6 inh 96, SENP7 block 98, HSP90 refold inh 46, SENP8 block-2 96 | HSP90 inh confirm 90 | luciferase ctr 83 | SENP8 conf 98 | SENP6 confirm 99 | SENP7 conf 102 | Casp3 select 97 | Luc interf 93
Cc1ccc2nc(-c3cccc(N)c3)[nH]c2c1	SENP6 inh 93, SENP7 block 96, HSP90 refold inh 18, SENP8 block-2 88 (no result: LGR2 antag) | HSP90 inh confirm 45 | luciferase ctr 33 | SENP8 conf inactive | SENP6 confirm 91 | SENP7 conf 101 | Casp3 select 95 | Luc interf 93
CCCc1cn(CC[C@@H]2CC[C@H](NC(=O)C3CCOCC3)[C@H](CO)O2)nn1	none (no result: SENP8 block-1, SENP6 inh, SENP7 block, HSP90 refold inh, SENP8 block-2)
CC(OC(=O)c1ccc([N+](=O)[O-])s1)C(=O)NC1CCCCC1C (stereo not drawn)	SENP8 block-2 55 (no result: HSP90 refold inh) | SENP8 conf inactive | SENP6 confirm inactive | SENP7 conf inactive | Casp3 select inactive | Luc interf inactive
CC(=O)Nc1ccc(C2C(=O)c3ccccc3C2=O)cc1	none (no result: LGR2 antag)
COc1ccc(NC(=O)Nc2ccc3c(c2)CC(=O)N([C@@H](C)CO)C[C@H](C)[C@H](CN(C)S(=O)(=O)c2ccc(F)cc2)O3)cc1	none (no result: SENP8 block-1, SENP6 inh, SENP7 block, HSP90 refold inh, SENP8 block-2)
CC(C)c1cn(CC[C@@H]2CC[C@@H](NC(=O)C3CCCC3)[C@@H](CO)O2)nn1	none (no result: SENP8 block-1, SENP6 inh, SENP7 block, HSP90 refold inh, SENP8 block-2)
CCCC#Cc1ccc2c(c1)[C@@H]1[C@@H](CCN1S(=O)(=O)c1ccccc1)[C@@H](CO)N2C	none (no result: SENP8 block-1, SENP6 inh, SENP7 block, HSP90 refold inh, SENP8 block-2)
COc1cccc(/C=N/Nc2nc(C)cc(=O)[nH]2)c1OC	none
CCOC(=O)C(C)On1c(-c2ccc(Cl)cc2)nc2ccc([N+](=O)[O-])cc21 (stereo not drawn)	SENP6 inh 70, SENP8 block-2 65 (no result: LGR2 antag) | SENP8 conf inactive | SENP6 confirm inactive | SENP7 conf inactive | Casp3 select inactive | Luc interf inactive
COCC(=O)N(C)C[C@@H]1Oc2ncc(-c3ccccc3OC)cc2C(=O)N([C@@H](C)CO)C[C@H]1C	none (no result: SENP8 block-1, SENP6 inh, SENP7 block, HSP90 refold inh, SENP8 block-2)
C[C@H]1CN([C@@H](C)CO)C(=O)c2cccc(NS(=O)(=O)c3cccs3)c2O[C@@H]1CN(C)C	none (no result: SENP8 block-1, SENP6 inh, SENP7 block, HSP90 refold inh, SENP8 block-2)
c1ccc(-c2cn3c4c(sc3n2)CCCC4)cc1	LGR2 antag 74, SENP6 inh 97, HSP90 refold inh 33, SENP8 block-2 96 | HSP90 inh confirm 83 | luciferase ctr 80 | SENP8 conf 90 | SENP6 confirm 95 | SENP7 conf 103 | Casp3 select 95 | Luc interf inactive
Cc1ccc2oc(-c3cccc(N)c3)nc2c1	SENP6 inh 97, SENP7 block 98, HSP90 refold inh 33, SENP8 block-2 94 | HSP90 inh confirm 43 | luciferase ctr 38 | SENP8 conf inactive | SENP6 confirm 97 | SENP7 conf 102 | Casp3 select 94 | Luc interf 58
COc1ccc(/C(N)=N/OC(=O)c2ccco2)cc1	LGR2 antag 69, SENP6 inh 91, HSP90 refold inh 41, SENP8 block-2 84 | HSP90 inh confirm 60 | luciferase ctr 43 | SENP8 conf 89 | SENP6 confirm 90 | SENP7 conf 98 | Casp3 select 91 | Luc interf 86
